An excerpt weighted towards active compounds, which were near 17% of everything screened.
DT40 TDP1 no CPT = qHTS for Inhibitors of human tyrosyl-DNA phosphodiesterase 1 (TDP1): qHTS in cells in absence of CPT | DT40 Tdp1-/- hTDP1 cells, no CPT, ATP luminescence, 48 h | Potency, µM (titrated, usually from 46.2 µM), for inactives: at the top dose activity change, negative = growth inhibition, actives largely listed as inhibitors | 15% of 420,000 active | AID 686978, 2013; note: % is set by controls: 0 for no effect and ±100 for the full control effect; nearly all actives have a fitted effect of over 55% in size
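Chicken DT40 Tdp1-/- cells stably complemented with human TDP1 were seeded at 400 cells/well with DMSO in place of 20 nM camptothecin. After compound pinning, cells grew at least 48 hr at 37 °C; viability read by CellTiter-Glo luminescence.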
ATXN viability = viability counter-screen for ATXN expression inhibitors | S2 cells (HEK-293 line with an ATXN2-luciferase reporter) viability, CellTiter-Fluor protease fluorescence, 24 h | Potency, µM (highest dose often 56.7 µM), actives largely listed as cytotoxic | 0.49% of 400,000 active; note: nearly all actives have a fitted effect of over 40% in size
HepG2 tox = kills HepG2 cells in TGF-b inhibitor counter-screen. HepG2 CAGA-GFP viability, ATP luminescence, 18 h. Potency, µM (highest dose often 46.1 µM), for inactives: at the highest dose activity change, negative = cytotoxicity, most hits filed as cytotoxic. 0.76% of 410,000 active
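HepG2 CAGA-GFP cells (1000/well, DMEM with 1% FBS) received compound, then TGF-beta at 500 pg/mL final, and were incubated 18 hours at 37 degrees C. Viability was read by CellTiter-Glo luminescence. Media-only wells were set as complete cell-killing and DMSO as no toxicity.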
TGFb inhibitor = inhibitors of TGF-b signaling; Potency, µM (series often up to 46.1 µM), for inactives: top-dose activity, negative = inhibition, hits mostly inhibitors; 1.2% of 410,000 active; HepG2 CAGA-GFP TGF-b/SMAD3 reporter, GFP fluorescence, 18 h; TGF-beta stimulated, 500 pg/mL final; note: % is set by controls: 0 for no effect and ±100 for the full control effect; nearly all actives have a fitted effect of over 65% in size
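Read-out: total well GFP (ex488/em500-530) summed from mean per-cell fluorescence. Cells: HEPG2 CAGA-GFP, 1% FBS DMEM, 18 h at 37 degrees C with 500 pg/mL final TGF-beta. Unstimulated wells served as the full-inhibition control; stimulated DMSO wells = 0%.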
DT40 TDP1 CPT = growth inhibition of DT40 Tdp1-/-;hTDP1 cells with camptothecin (screen for TDP1 inhibitors); AID 686979; Potency, µM (titrated, usually from 46.2 µM), for inactives: top-dose activity change, negative = growth inhibition, hits mostly inhibitors; 12% of 420,000 active; chicken DT40 Tdp1-/-;hTDP1 cells + 20 nM CPT, ATP luminescence, 48 h; note: % is set by controls: 0 for no effect and ±100 for the full control effect; nearly all actives have a fitted effect of over 55% in size
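Chicken DT40 Tdp1-/- cells stably complemented with human TDP1 were seeded at 400 cells/well in medium containing 20 nM camptothecin, exposed to pin-transferred compounds, and grown at 37 °C for at least 48 hr. Viability was read as ATP luminescence.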
ATXN2 expr inh = reduces ATXN2 reporter expression in HEK-293 cells; 0.72% of 360,000 active; Potency, µM (doses to about 57 µM), inactives show at the top dose activity change, negative = inhibition, most hits filed as inhibitors; HEK-293 ATXN2-luciferase reporter, luminescence, 24 h; note: % is set by controls: 0 for no effect and ±100 for the full control effect; nearly all actives have a fitted effect of over 55% in size
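ATXN2-luciferase reporter cells (luciferase flanked by upstream and downstream ATXN2 gene portions) were treated 24 h at 37 °C with compounds at up to 57 uM. SteadyGlo luminescence gave expression; GF-AFC fluorescence gave viability.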
* = called active by the depositor; i = inactive; ? = inconclusive; nt = no result given; [ ] = another dose, or the depositor's remark. Calls come from the whole dose curve; as a rule, active = well fitted curve in the direction sought with a large enough effect; inconclusive = small, poorly fitted or top-dose-only effect, or another doubt; inactive = no such curve, though single readings can be large; an effect the other way counts as inactive or inconclusive. Potency is the fitted concentration of half-maximal effect.

SMILES | DT40 TDP1 no CPT | ATXN viability | HepG2 tox | TGFb inhibitor | DT40 TDP1 CPT | ATXN2 expr inh
O=C(N/N=C/c1ccccc1)c1ccc(CN2C(=O)c3cccc4cccc2c34)cc1 | -19% | i | -27% | 0% | -12% | -14%
CCCC(=O)Nc1nc(C)c(-c2csc(Nc3ccccc3OC)n2)s1 | ? | i | -2% | 1% | -28% | 6%
COCC1CCCN(C(=O)c2ccc3nc(Cc4cccc(Cl)c4)oc3c2)C1 (stereo unspecified) | 15µM* | i | 104% | 0% | 26µM* | 49%
COc1ccc(Br)c(C(=O)Nc2cc3c(cc2N2CCOCC2)n(C)c(=O)n3C)c1 | ? | i | -5% | -5% | 23µM* | 0%
COc1ccc(CNC(=O)C(c2ccco2)N(C(=O)c2ccccn2)c2ccccc2)cc1 (stereo unspecified) | 23µM* | i | -2% | -13% | 10µM* | nt
CCOc1cc(/C=N/NC(=O)CN2CCOCC2)ccc1OCc1ccccc1 | ? | i | -12% | -6% | -18% | -2%
CCOC(=O)C1(C)CCN1C(=O)c1cccc2ccccc12 (stereo unspecified) | ? | i | -4% | -3% | ? | -1%
COc1ccccc1CNC(=O)c1ccc(N2CCOCC2)c([N+](=O)[O-])c1 | -7% | i | -21% | 3% | -25% | -5%
O=C(Nc1ccc(C(F)(F)F)cc1)c1cc(S(=O)(=O)N2CCCc3ccccc32)ccc1F | 10µM* | ? | -30% | ? | 7.3µM* | ?
CCc1ccccc1NC(=O)Cn1nc(C)c2nn(-c3ccc(Cl)cc3)c(C)c2c1=O | 15µM* | nt | 9% | -7% | ? | nt
COc1cccc(-c2nc(SCC(=O)NC3CCCC3)c(-c3ccc(C)cc3)[nH]2)c1 | ? | nt | -49% | ? | ? | nt
O=C(Cn1sc2ccccc2c1=O)Nc1ccccc1 | 2.1µM* | nt | -94% | 18µM* | 2.3µM* | 35µM*
Cc1ccc(-n2nc3c(N4CCC(C(=O)N5CCC(C)CC5)CC4)nnc(C)c3c2C)cc1 | -21% | i | -3% | ? | -27% | 0%
COc1cccc(CN2CCC3(CCC(CNC(=O)c4cc(C)nn4C)O3)CC2)c1OC (stereo unspecified) | -20% | i | nt | nt | 4%[9.04 µM] | nt
CCOC(=O)c1c(C)c(-c2ccccc2)n(CC(=O)Nc2cc(C)ccc2OC)c1C | 18µM* | i | -1% | -17% | ? | -3%
CN(c1nc2ccccc2n2c(C3CC3)nnc12)S(=O)(=O)c1ccccc1 | ? | i | -12% | 0% | -27% | nt
Cc1nn(Cc2ccccc2)c(C)c1C(=O)NCCN1C(=O)S/C(=C\c2ccccc2)C1=O | ? | ? | -5% | -1% | 21µM* | -9%
CCNC(=O)CN(c1ccc(Oc2ccccc2)cc1)S(=O)(=O)c1ccccc1 | ? | i | 0% | -28% | -29% | -14%
CSc1nnc(-c2ccco2)n1-c1ccccc1 | ? | i | -7% | 0% | 18µM* | 0%
Cc1ccc(C(=O)c2c3ccc(C(F)(F)F)cc3[n+]([O-])n2CCCC(N)=O)cc1 | -14% | i | 8% | 18% | -9% | 4%
CCc1ccc(N2CC(C(=O)Nc3nc4ccc(S(C)(=O)=O)cc4s3)CC2=O)cc1 (stereo unspecified) | -15% | i | -4% | 3% | 0% | 4%
COc1ccccc1-c1cnc(C(O)c2ccc(Cl)cc2C)[nH]1 (stereo unspecified) | 18µM* | i | -9% | -28% | ? | -8%
COc1ccc(Cn2c(SCC(=O)N(C)Cc3ccccc3)nc3ccccc32)cc1 | ? | ? | -21% | ? | ? | -21%
Oc1ccc2c(c1)OCC1(O)Cc3cc(O)c(O)cc3C21 (stereo unspecified) | 6.5µM* | nt | 4% | 63% | 6.5µM* | ?
Cc1ccc(/C=C2\SC(=S)N(CCCC(=O)NC3CCCC3)C2=O)cc1 | 18µM* | i | -18% | 9% | -22% | 13µM*
SMILES | DT40 TDP1 no CPT | ATXN viability | HepG2 tox | TGFb inhibitor | DT40 TDP1 CPT | ATXN2 expr inh
CCC(=O)Nc1nc2ccccc2n1Cc1ccccc1 | 16µM* | i | -1% | -21% | 15µM* | -12%
CCn1c(SC(C)C(=O)OC)nnc1-c1c[nH]c2ccccc12 (stereo unspecified) | 23µM* | i | -15% | 0% | ? | 4%
CCCc1cc(=O)oc2c(C)c3c(cc12)CN(CCc1ccc(Cl)cc1)CO3 | 15µM* | i | -17% | 0% | 6.5µM* | -6%
Cn1c(=O)c2[nH]c(-c3ccccc3Cl)c(O)c2n(C)c1=O | -15% | i | 19% | 14% | 2% | -22%
CCc1nc2ccc(C(=O)NCc3ccccc3OC)cn2c1N(CC)CCOC | 16µM* | i | -2% | ? | 16µM* | -12%
CC(=O)Nc1cccc(-c2csc(C(O)c3ccccc3)n2)c1 (stereo unspecified) | -14% | i | -15% | -1% | ? | 20%
Cc1cc(C)cc(NC(=O)C2CCN(S(=O)(=O)c3cccc(-c4noc(C)n4)c3)CC2)c1 | 21µM* | i | 0% | ? | 16µM* | -22%
CCN(C(=O)c1ccc(S(=O)(=O)N2CCCCC2)cc1)C1CCS(=O)(=O)C1 (stereo unspecified) | -9% | i | 10% | 9% | -14% | -5%
Cc1sc2ncnc(NCc3ccccc3)c2c1C | 15µM* | i | -45% | 11% | 13µM* | ?
COc1ccc(CCN(C)C(=O)CCNC(=O)c2ccc(Br)cc2)cc1OC | -20% | ? | -8% | 0% | -1% | 1%
CCC1(C2CCN(Cc3ccc(C)s3)CC2)NC(=O)N(CC2COc3ccccc3O2)C1=O (stereo unspecified) | 21µM* | i | nt | nt | ? | nt
O=C(CSc1ccccn1)Nc1ccc(NC(=O)CSc2ccccn2)cc1 | 5% | i | 10% | 1% | 8% | 14%
NC(=O)C1CCN(S(=O)(=O)c2cccc(S(=O)(=O)N3CCCCC3)c2)CC1 | -6% | i | -4% | -13% | -4% | -8%
CCOC(=O)C1(Cc2ccccc2)CCCN(Cc2ccncc2)C1 (stereo unspecified) | ? | i | -22% | -2% | ? | -28%
C=CCn1c(NCCO)nc2c1c(=O)n(C)c(=O)n2C | ? | i | -3% | -26% | ? | -2%

Source: PubChem BioAssay
